Measured values published in PubChem BioAssay AID1159580 (chemical genetic matrix, 2015).
Several values for one entry are separate records, joined by “and”; a condition that tells them apart may be missing. Identical values can stand only once. Screen size: about 5,500 compounds; about 2,000 (36%) were called active. Not shown: some 18% with an inconclusive outcome. Cut-off read from the data, not from the text of the source: active = normalized growth mostly below about 0.91 (no sharp cut-off); inconclusive = no clear call, values can overlap the other calls; inactive = mostly above about 0.92. The list shows a part of the results.

Assay: chemical genetic growth profiling, strain panel (AID 1159580);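 note: tested at 20 µM; growth read once vehicle control cultures reached saturation at 30 °C; 1 = growth at the plate median or of vehicle wells; lower values mean less growth of the strain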
Details: S. cerevisiae deletion strains, growth OD

Measured: normalized growth

CCC1(c2ccccc2)C(=O)NCNC1=O
inactive: locus YAL013W, strain DEP1, hits give low values 1.01 | locus YAL021C, strain ccr4, hits give low values 1 | locus YAL026C, strain drs2, hits give low values 0.991 | locus YAL030W, strain snc1, hits give low values 1.01 | locus YAL040C, strain CLN3, hits give low values 0.982 | locus YBL061C, strain skt5, hits give low values 1.01 | locus YBR009C, strain hhf1, hits give low values 0.997 | locus YBR021W, strain FUR4, hits give low values 1 | locus YBR023C, strain chs3, hits give low values 1.01 | locus YBR171W, strain sec66, hits give low values 0.991 | locus YBR229C, strain ROT2, hits give low values 1 | locus YBR231C, strain swc5, hits give low values 1 | locus YBR279W, strain paf1, hits give low values 1.02 | locus YCL011C, strain gbp2, hits give low values 0.978 | locus YCL016C, strain dcc1, hits give low values 1.01 | locus YCL029C, strain bik1, hits give low values 0.994 | locus YCL061C, strain MRC1 (second series), hits give low values 0.993 | locus YCL061C, strain MRC1, hits give low values 0.988 | locus YCL069W, strain vba3, hits give low values 0.99 | locus YCR088W, strain abp1, hits give low values 0.984 | locus YDL005C, strain med2, hits give low values 1.01 | locus YDL035C, strain GPR1, hits give low values 1.01 | locus YDL040C, strain nat1, hits give low values 1.01 | locus YDL074C, strain BRE1, hits give low values 1.01 | locus YDL101C, strain DUN1, hits give low values 1.01 | locus YDL134C, strain PPH21, hits give low values 0.998 | locus YDL185W, strain tfp1, hits give low values 0.991 | locus YDL192W, strain arf1, hits give low values 0.999 | locus YDR001C, strain nth1, hits give low values 0.987 | locus YDR069C, strain doa4, hits give low values 0.998 | locus YDR101C, strain arx1, hits give low values 1.01 | locus YDR137W, strain rgp1, hits give low values 1.02 | locus YDR150W, strain NUM1, hits give low values 0.992 | locus YDR159W, strain sac3, hits give low values 0.994 | locus YDR162C, strain NBP2, hits give low values 1.01 | locus YDR195W, strain ref2 0.992 | locus YDR297W, strain sur2, hits give low values 1.01 | locus YDR318W, strain mcm21, hits give low values 1 | locus YDR334W, strain swr1, hits give low values 1 | locus YDR335W, strain msn5, hits give low values 1.01 | locus YDR363W, strain ESC2, hits give low values 0.969 | locus YDR388W, hits give low values 0.998 | locus YDR392W, strain spt3, hits give low values 0.958 | locus YDR502C, strain sam2, hits give low values 1 | locus YEL003W, strain gim4, hits give low values 0.975 | locus YEL037C, strain rad23, hits give low values 0.98 | locus YEL061C, strain CIN8 (second series), hits give low values 0.982 | locus YEL061C, strain CIN8, hits give low values 1 | locus YER002W, strain NOP16, hits give low values 0.988 | locus YER015W, strain faa2, hits give low values 0.99 | locus YER016W, strain bim1, hits give low values 1 | locus YER110C, hits give low values 1 | locus YER111C, strain swi4, hits give low values 0.99 | locus YER155C, strain BEM2 (second series), hits give low values 0.951 | locus YER155C, strain BEM2, hits give low values 0.998 | locus YER167W, strain BCK2, hits give low values 1 | locus YFR010W, strain ubp6, hits give low values 1 | locus YGL078C, strain dbp3, hits give low values 0.992 | locus YGL086W, strain mad1, hits give low values 1 | locus YGL167C, strain pmr1, hits give low values 1.01 | locus YGL173C, strain kem1, hits give low values 1 | locus YGL227W, strain vid30, hits give low values 0.98 | locus YGL240W, strain doc1, hits give low values 0.997 | locus YGL248W, strain PDE1, hits give low values 1 | locus YGL253W, strain hxk2, hits give low values 1 | locus YGR078C, strain PAC10, hits give low values 1.01 | locus YGR135W, strain pre9, hits give low values 0.995 | locus YGR252W, strain gcn5, hits give low values 0.987 | locus YHR013C, strain ard1, hits give low values 1.01 | locus YHR027C, strain rpn1, hits give low values 1.01 | locus YHR030C, strain SLT2, hits give low values 1 and 1.02 | locus YHR079C, strain IRE1 (second series), hits give low values 0.995 | locus YHR079C, strain IRE1, hits give low values 0.993 | locus YHR094C, strain hxt1, hits give low values 0.995 | locus YHR129C, strain ARP1, hits give low values 1.01 | locus YHR142W, strain chs7, hits give low values 1 | locus YHR200W, strain rpn10, hits give low values 0.995 | locus YIL066C, strain RNR3, hits give low values 1.01 | locus YIL073C, strain SPO22, hits give low values 1 | locus YIL125W, strain kgd1, hits give low values 1 | locus YIR030C, strain dcg1, hits give low values 0.997 | locus YJL092W, strain hpr5, hits give low values 0.975 | locus YJL095W, strain BCK1 (second series), hits give low values 1.01 | locus YJL095W, strain BCK1, hits give low values 1.01 and 1.02 | locus YJL115W, strain asf1, hits give low values 0.988 | locus YJL129C, strain trk1, hits give low values 0.967 | locus YJL134W, strain LCB3, hits give low values 1.01 | locus YJL154C, strain vps35, hits give low values 0.976 | locus YJL164C, strain tpk1, hits give low values 1 | locus YJL166W, strain qcr8, hits give low values 1.04 | locus YJL168C, strain set2, hits give low values 0.996 | locus YJL187C, strain SWE1 (second series), hits give low values 1.01 | locus YJL187C, strain SWE1, hits give low values 1.02 | locus YJR043C, strain POL32, hits give low values 1 | locus YJR066W, strain TOR1, hits give low values 0.967
